Regarding `Cn1cc(-c2ccc3c(c2)CCN3C(=O)Cc2cccc(C(F)(F)F)c2)c2c(N)ncnc21` [GSK2606414], the Kinases covered result in the assay on EIF2AK3 is on record as “EIF2AK3”. `Cl.c1ccc(Cc2nc3ccc(Nc4ncnc5ccccc45)cc3[nH]2)cc1` [GR269666A]: the Kinases covered entry in the assay on ERBB4 is given as “ERBB4”. For `COc1cc2ncnc(Nc3cccc(Cl)c3F)c2cc1O[C@H]1CC[C@@]2(CC1)NCCNC2=O` [BI00113608], the Kinases covered result in the assay with EGFR is on record as “EGFR”; with EPHA6, “EPHA6”; in the assay with EPHB4 it was “EPHB4”; in the assay on ERBB2 it was “ERBB2”.

On to `COC(=O)Nc1nc2ccc(Oc3ccc(NC(=O)Nc4cc(C(F)(F)F)ccc4F)cc3)cc2s1.Cl` [GW693917A], for which, in the assay on EPHA2, the Kinases covered result is reported as “EPHA2”. For `Cl.O=S1CCN(Cc2ccc(-c3ccc4ncnc(Nc5ccc(OCc6ccccc6)c(F)c5)c4c3)o2)CC1` [GW576924A], the Kinases covered result with EGFR is “EGFR”; with ERBB2, “ERBB2”.

As to `Cl.O=C(O[C@H]1CN[C@H](C#Cc2cc3ncnc(Nc4ccc5c(cnn5Cc5ccccc5)c4)c3s2)C1)N1CCOCC1` [GSK200398A], the Kinases covered entry with EGFR was “EGFR”; in the assay on ERBB2, “ERBB2”; in the assay on ERBB4, “ERBB4”. Take `COc1cc2ncnc(Nc3cccc(Cl)c3F)c2cc1O[C@H]1CC[C@H]([C@@H]2NCCNC2=O)CC1` [BI00133844]: the Kinases covered entry with EGFR is “EGFR”; in the assay with EPHA6, “EPHA6”; with EPHB4 it was “EPHB4”; in the assay with ERBB2 it was “ERBB2”; with ERBB4, “ERBB4”. In the case of `Cc1cccc(CC(=O)N2CCc3c2ccc(-c2cn(C)c4ncnc(N)c24)c3F)n1` [GSK2656157], in the assay on EIF2AK3, the Kinases covered result was “EIF2AK3”.

Turning to `O=C(Nc1cccc(-c2nn3ncccc3c2-c2ccnc(Nc3cccnc3)n2)c1)c1c(F)cccc1F` [GSK312879], the Kinases covered result in the assay with EGFR was “EGFR”; in the assay on ERBB2, “ERBB2”; in the assay on ERBB4, “ERBB4”.

Regarding `Cc1cc(NC(=O)c2cccc(NC(=O)/C=C/CN(C)C)c2)ccc1Nc1nccc(-c2cccnc2)n1` [JNK-IN-7], the Kinases covered entry in the assay with ERK3 is reported as “ERK3”. Regarding `COc1cc2ncnc(Nc3ccc4c(cnn4Cc4ccccc4)c3)c2cc1OC.Cl` [GW282449A], the Kinases covered result in the assay on ERBB4 was “ERBB4”. With `Cn1ccc(-c2cccc(Nc3ccnc4cc(-c5nccs5)ccc34)c2)n1` [GW525701], the Kinases covered result in the assay with EPHB6 was “EPHB6”. In the case of `Fc1cccc(COc2ccc(Nc3ncncc3C#Cc3ccccc3)cc2Cl)c1` [GW651576X], the Kinases covered result with EGFR is “EGFR”.

With `COC(=O)C(NC(=O)NC1CCN(c2ccnc(Nc3ccc(F)cc3)n2)C1)c1ccccc1` (stereo not drawn) [GSK1379712], in the assay on EPHB6, the Kinases covered entry is recorded as “EPHB6”. As for `C#Cc1cccc(Nc2ncnc3cc(OC)c(OC4CCN(C)CC4)cc23)c1` [BI00007366], the figures for the Kinases covered entry with EGFR and with ERBB2 were “EGFR” and “ERBB2”, respectively. `CN(C)c1cc2c(Nc3ccc4c(cnn4Cc4ccccc4)c3)ncnc2cn1` [GW282974X]: the results for the Kinases covered entry with ERBB2 and in the assay on ERBB4 were “ERBB2” and “ERBB4”, respectively. In the case of `COc1cc2ncnc(Nc3ccc(F)c(Cl)c3)c2cc1O[C@H]1CC[C@H](N)CC1` [BIBW3133BS], the results for the Kinases covered entry with EGFR and with ERBB2 were “EGFR” and “ERBB2”, respectively. As to `C=CC(=O)Nc1cc(-c2nn(C3CCC(N4CCN(C(C)=O)CC4)CC3)c3ncnc(N)c23)ccc1Oc1ccccc1` (stereo not drawn) [TX-85-1], in the assay with ERBB3, the Kinases covered result is recorded as “ERBB3”.

Source of the values: publication PMC7826789 (International Journal of Molecular Sciences, 2021).
